# According to PubChem BioAssay AID2782 (National Center for Advancing Translational Sciences (NCATS), 2010):
# Inconclusive results are not listed. The source made the active and inactive calls. Calls come from the whole dose curve; as a rule, active = well fitted inhibition curve with a large enough effect in the polarisation, with a control signal flat (not every such curve was filed as active); inconclusive = small, poorly fitted or top-dose-only effect, or effect the other way, or a change in a side signal; inactive = no such curve, though single readings can be large or run the other way; the % refers to the polarisation.
# Experiment: Confirmation of Inhibitors Targeting the Menin-MLL Interaction in MLL Related Leukemias: Competition With Texas Red Labeled MLL-derived Mutant Peptide
# Details: fluorescence polarization, Texas Red MLL peptide displacement; series mostly up to 288 µM; FP change, negative = inhibition: at the top concentration
# Description: qHTS Assay for Inhibitors Targeting the Menin-MLL Interaction in MLL Related Leukemias
# NIH Chemical Genomics Center [NCGC]
# NIH Molecular Libraries Probe Centers Network [MLPCN]
# Assay Submitter (PI): Jolanta Grembecka, Tomasz Cierpicki, University of Virginia
# Translocations of the MLL (Mixed Lineage Leukemia) gene are frequently found in human leukemias affecting both children and adults. Fusion of MLL to one of more than 60 genes results in generation of oncogenic proteins upregulating Hox genes, which are vital to blood cell development. Patients harboring fusion of the MLL gene suffer from aggressive leukemias and respond poorly to available therapies. All of the oncogenic fusion proteins have a preserved N-terminal fragment of MLL that has been identified to interact with menin. It has been recently discovered that association with menin is critical to the leukemogenic activity of the MLL fusion oncoproteins. Selective targeting of the menin-MLL interaction could provide an attractive therapeutic approach to develop novel drugs for MLL-related leukemias. Small molecules blocking the menin-MLL interaction should reverse the oncogenic potential of MLL fusion proteins.
# We have developed and optimized a fluorescence polarization-based assay for the identification of Menin-MLL inhibitors. The assay was run employing two different MLL-derived peptides. The present assay uses a 12 amino acid peptide labeled with fluorescein at its N-terminus. This peptide consists of the menin high affinity binding motif from MLL and is potently bound by menin. Another peptide with a mutated sequence, labeled with Texas Red, was used in parallel as a less stringent screen for inhibitors.
# The present assay was run to confirm the activity of hits from the primary screen using the peptide with a mutated sequence, labeled with Texas Red.
# The Menin protein, the MLL-wild type (w.t.) derived peptide (N-terminal 12 amino acids), the MLL-derived peptide labeled with Texas Red and the MLL-w.t. peptide labeled with Fluorescein were kindly supplied by laboratory of Dr. Jolanta Grembecka, University of Virginia. All protein and peptide solutions were stored in single use aliquots at -80C. The Eu3+ Cyrptate-conjugated mouse monoclonal antibody anti-6 Histidine (Eu3+-AB) and the Streptavidin-XL665 conjugate (XL665) were purchased from Cisbio International (Bedford, MA). All antibody and XL665 conjugate solution stocks were stored in single use aliquots at -20C. The Buffer components for all assays were purchased from Sigma-Aldrich (St. Louis, MO) and Invitrogen (Carlsbad, CA).
# 1. FP reaction buffer: 50 mM Tris-HCl pH 7.5, 50 mM NaCl, 1mM DTT.
# Before use, 0.05% BSA is added.
# 2. Menin protein, MLL-w.t. labeled with fluorescein, MLL-mutant peptide labeled with texas red.
# Stored in singe use aliquots at -80C.
# 3. MLL-w.t. unlabeled peptide as positive control: 10 uM final in FP buffer.
# 1. Prepare Menin at 200 nM, MLL-w.t.-fluorescein at 25 nM, and MLL-mutant-texas red at 50 nM mixture in FP buffer.
# 2. Prepare Menin at 200 nM, MLL-w.t.-fluorescein at 25 nM, MLL-mutant-texas red at 50 nM, and 10 uM MLL-w.t. unlabeled mixture in FP buffer.
# 3. Prepare MLL-w.t.-fluorescein at 25 nM and MLL-mutant-texas red at 50 nM mixture in FP buffer.
# 3. Dispense 4 ul per well of reagent in step 1 in columns 2, 4 - 48 in a black 1536 well plate, dispense 4 ul per well of reagents from steps 2 and 3 in columns 1 and 3 respectively. Incubate plate at ambient for 15 minutes.
# 4. Transfer 23 nl per well of compound to plate and incubate at ambient for 1 hr.
# 5. Read fluorescence polarization for each label using the PerkinElmer Envision.
# Envision protocol for fluorescein: FITC FP Dual Enh Mirror, Excitation filter 480, Emission filter (1) P-pol 535, Emission filter (2) S-pol 535
# Envision protocol for texas red: FP Dual Enh Mirror, Excitation filter 555, Emission filter (1) P-pol 632, Emission filter (2) S-pol 632
# % is set by controls: 0 for no effect and ±100 for the full control effect; potency is the fitted concentration of half-maximal effect.
Structure (SMILES),"FP change, negative = inhibition",Potency
O=C(O)CN1C(=O)CN=C(c2ccccn2)c2cc(Cl)ccc21,-13.2% (inactive),–
CCCCCn1c(=O)c(C(=O)Nc2nc(CC(=O)OCC)cs2)c(O)c2ccccc21,30.7% (inactive),–
CCOP(=O)(OCC)C(NC(=O)c1ccccc1C)C(Cl)(Cl)Cl (centres undefined),-1.99% (inactive),–
O=C1NC(=O)C(=Cc2ccc3ccccc3c2)C(=O)N1,21.9% (inactive),–
COc1ccc(C(O)P(=O)(Oc2ccccc2)Oc2ccccc2)cc1 (centres undefined),-9.59% (inactive),–
c1cc2cc(c1)C[n+]1ccc(c3ccccc31)NCc1ccc(cc1)CNc1cc[n+](c3ccccc13)C2,–,100 µM (active)
Cc1cc(C(=O)NP(=O)(N2CCOCC2)N2CCOCC2)c(C)n1C1CC1,-16.8% [at 94.6 µM] (inactive),–
C[C@@H]1CC[C@@]2(NC1)O[C@H]1C[C@H]3[C@@H]4CC=C5C[C@@H](O)CC[C@]5(C)[C@H]4CC[C@]3(C)[C@H]1[C@@H]2C,28.8% [at 94.6 µM] (inactive),–
O=C(Nc1ccc2ccccc2c1)c1nn(C23CC4CC(CC(C4)C2)C3)cc1Br,45.4% (inactive),–
OC12C3C4CC5C6C4C1C6C(C53)N2CCc1cccc(F)c1 (centres undefined),22.9% [at 94.6 µM] (inactive),–
CC[C@]12C=CCN3CC[C@@]4(c5ccc(OC)cc5N(C)[C@H]4[C@@](O)(C(=O)OC)[C@@H]1OC(C)=O)C32 (some centres undefined),17.2% [at 94.6 µM] (inactive),–
COc1cc(/C=N/n2cnnc2)ccc1OC(=O)N(C)C,-22.9% (inactive),–
C[N+](C)(C)CC#CCN1CCCC1=O,-6.23% (inactive),–
CCCCn1c(=O)c(C(=O)Nc2ccsc2C(=O)OC)c(O)c2ccccc21,–,14.2 µM (active)
